Data published in the supplement of paper PMC12350171.
Counter-ions that a name gives are not always drawn. Values without a mark were called inactive.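 Rule for the calls: active = AUC significantly below DMSO controls by Student t-fit with adjusted P under 0.01; inactive = not significantly reduced.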

These molecules were tested on Vibrio cholerae (assay: growth AUC normalised to DMSO control (fraction of control); higher = less growth inhibition, active = hit call of the paper). Settings: 20 µM.
In short: (§1)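 Pathogens passaged twice anaerobically were inoculated at a starting OD578 of 0.01 into pre-reduced mGAM plates with drug at 20 μM and 1% DMSO, sealed with breathable membranes. Haemophilus parainfluenzae medium was supplemented with hemin and NAD. OD578 was read hourly for 24 h, with three biological replicates. Growth-curve AUC was computed by the trapezoidal rule up to the exponential-to-stationary transition and normalised to DMSO controls on the same plate.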

Row | SMILES | growth AUC normalised to DMSO control
1 | C[N+](C)(C)CCCCCC[N+](C)(C)C [Hexamethonium dibromide dihydrate] | 0.971
2 | CCCCNC(=O)NS(=O)(=O)c1ccc(C)cc1 [Tolbutamide] | 0.956
3 | COc1cc2nc(N3CCN(C(=O)C4CCCO4)CC3)nc(N)c2cc1OC (centres undefined) [Terazosin hydrochloride] | 0.989
4 | CC(=O)N1CCN(c2ccc(OCC3COC(Cn4ccnc4)(c4ccc(Cl)cc4Cl)O3)cc2)CC1 (centres undefined) [Ketoconazole] | 0.988

These molecules were tested on Yersinia pseudotuberculosis in the same assay as above. Settings: 20 µM.
In short: as §1

Row | SMILES | growth AUC normalised to DMSO control
5 | CCN[C@H]1CN(CCCOC)S(=O)(=O)c2sc(S(N)(=O)=O)cc21 [Brinzolamide] | 0.989
6 | CN1CCCN=C1/C=C/c1cccs1 [Pyrantel tartrate] | 1.01
7 | CN1CCc2cccc3c2[C@H]1Cc1ccc(O)c(O)c1-3 [R(-) Apomorphine hydrochloride hemihydrate] | 1.02
8 | CCCCCCCN(CC)CCCC(O)c1ccc(NS(C)(=O)=O)cc1 (centres undefined) [Ibutilide fumarate] | 0.989
9 | Clc1ccc2c(c1)C(N1CCNCC1)=Nc1ccccc1O2 [Amoxapine] | 1.01
10 | Cc1c(OCC(F)(F)F)ccnc1C[S+]([O-])c1nc2ccccc2[nH]1 (centres undefined) [Lansoprazole] | 0.994
11 | Nc1ccc(/N=N/c2ccccc2)c(N)n1 [Phenazopyridine hydrochloride] | 0.958
12 | C[C@]12CC[C@@H]3c4ccc(O)cc4C[C@@H](CCCCCCCCC[S+]([O-])CCCC(F)(F)C(F)(F)F)[C@H]3[C@@H]1CC[C@@H]2O (some centres undefined) [Fulvestrant] | 0.994
13 | OCCOCCN1CCN(C(c2ccccc2)c2ccc(Cl)cc2)CC1 (centres undefined) [Hydroxyzine dihydrochloride] | 0.865
14 | CNCCCC12CCC(c3ccccc31)c1ccccc12 [Maprotiline hydrochloride] | 1.01
15 | CC[C@H](C)C(=O)O[C@H]1C[C@H](O)C=C2C=C[C@H](C)[C@H](CC[C@@H](O)C[C@@H](O)CC(=O)O)[C@H]21 [Pravastatin] | 1.02
16 | S=c1[nH]cnc2nc[nH]c12 [Mercaptopurine] | 0.987
17 | CC/C(=C(\c1ccccc1)c1ccc(OCCN(C)C)cc1)c1ccccc1 [Tamoxifen citrate] | 0.981
18 | CC(=O)OCC(=O)[C@@]1(O)CC[C@H]2[C@@H]3CCC4=CC(=O)CC[C@]4(C)[C@@]3(F)[C@@H](O)C[C@@]21C [Fludrocortisone acetate] | 1
19 | CC[C@@H](CO)NCCN[C@@H](CC)CO [Ethambutol dihydrochloride] | 1.01
20 | O=C(Nc1cccc2c(=O)cc(-c3nnn[nH]3)oc12)c1ccc(OCCCCc2ccccc2)cc1 [Pranlukast] | 0.95
21 | CC(=C(CCO)SSCC1CCCO1)N(C=O)Cc1cnc(C)nc1N (stereo in doubt) [Fursultiamine hydrochloride] | 1.01
22 | Cc1ncc([N+](=O)[O-])n1CC(O)CCl (centres undefined) [Ornidazole] | 0.964
23 | CCC(=O)O[C@]1(C(=O)SCF)[C@H](C)C[C@H]2[C@@H]3C[C@H](F)C4=CC(=O)C=C[C@]4(C)[C@@]3(F)[C@@H](O)C[C@@]21C [Fluticasone propionate] | 1
24 | Cc1cccc(C)c1OCC(C)N (centres undefined) [Mexiletine hydrochloride] | 1.01

Row | SMILES | growth AUC normalised to DMSO control
25 | CCC(=O)OCC(=O)[C@@]1(OC(=O)CC)[C@H](C)C[C@H]2[C@H]3[C@H]([C@@H](O)C[C@@]21C)[C@@]1(C)C=CC(=O)C=C1C[C@H]3Cl [Alclometasone dipropionate] | 1.01
26 | NC(=O)c1cccnc1 [Nicotinamide] | 1.01
27 | c1ccc(CC2=NCCN2)cc1 [Tolazoline hydrochloride] | 1.01
28 | COc1cccc2c1C(=O)c1c(O)c3c(c(O)c1C2=O)C[C@@](O)(C(=O)CO)C[C@@H]3O[C@H]1C[C@H](N)[C@H](O)[C@H](C)O1 [Doxorubicin hydrochloride] | 0.906 (active)
29 | CC(=O)NC[C@H]1CN(c2ccc(N3CCOCC3)c(F)c2)C(=O)O1 [Linezolid] | 0.916
30 | NC1CCN(c2nc3c(cc2F)c(=O)c(C(=O)O)cn3-c2ccc(F)cc2F)C1 (centres undefined) [Tosufloxacin hydrochloride] | 0.0355 (active)
31 | CCn1cc(C(=O)O)c(=O)c2cc(F)c(N3CCNCC3)cc21 [Norfloxacin] | 0.0323 (active)
32 | CCC1=C(C)CN(C(=O)NCCc2ccc(S(=O)(=O)NC(=O)N[C@H]3CC[C@H](C)CC3)cc2)C1=O [Glimepiride] | 1.01
33 | COc1ccc(C(=O)c2ccccc2O)c(O)c1 [Dioxybenzone] | 0.982
34 | C[C@H](O)C(=O)Nc1c(I)c(C(=O)NC(CO)CO)c(I)c(C(=O)NC(CO)CO)c1I [Iopamidol] | 1.03
35 | CCCOc1ccccc1-c1nc2[nH]nnc2c(=O)[nH]1 [Zaprinast] | 0.989
36 | CCCCc1oc2ccccc2c1C(=O)c1cc(I)c(OCCN(CC)CC)c(I)c1 [Amiodarone hydrochloride] | 1.02
37 | CC(C(=O)O)c1ccc(-c2ccccc2)c(F)c1 (centres undefined) [Flurbiprofen] | 0.985
38 | C[C@]12C=CC(=O)C=C1CC[C@@H]1[C@@H]2[C@@H](O)C[C@@]2(C)[C@H]1CC[C@]2(O)C(=O)CO [Prednisolone] | 0.994
39 | CNCCc1ccccn1 [Betahistine mesylate] | 1.01
40 | C[C@]12C=CC(=O)C=C1CC[C@@H]1[C@@H]2C(=O)C[C@@]2(C)[C@H]1CC[C@]2(O)C(=O)CO [Prednisone] | 1.01
41 | C[N+](C)(C)CCCCCC[N+](C)(C)C [Hexamethonium dibromide dihydrate] | 0.966
42 | CCCCNC(=O)NS(=O)(=O)c1ccc(C)cc1 [Tolbutamide] | 0.998
43 | COc1cc2nc(N3CCN(C(=O)C4CCCO4)CC3)nc(N)c2cc1OC (centres undefined) [Terazosin hydrochloride] | 0.989
44 | CC(=O)N1CCN(c2ccc(OCC3COC(Cn4ccnc4)(c4ccc(Cl)cc4Cl)O3)cc2)CC1 (centres undefined) [Ketoconazole] | 0.984
